PubChem BioAssay (NCI)
The panel holds about 79,000 compounds, 15% with a hit somewhere; the sample as a whole holds those more often. A number with no mark means an inactive call. The source made the active and inactive calls. Rule as the data show it: active = growth inhibition above about 70%; inactive = the rest.

Experiment: NCI Yeast Anticancer Drug Screen. Data for the sgs1 mgt1 strain (AID 161);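 also: 0% = growth of cultures given vehicle only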
Settings: S. cerevisiae sgs1 mgt1 strain, active compounds read high
Procedure: Growth inhibition of yeast strains with defined genetic alterations is measured as a screen for potential anti-cancer activity. Selected strains with alterations in DNA damage repair or cell cycle control were exposed to compounds and growth inhibition was measured relative to vehicle treated controls. The strain used in this assay is sgs1 mgt1

[1] = at 5.0 µM (retest, dose inferred, filed as 0.5)
[2] = at 50.0 µM (retest, dose inferred, filed as 5.0)

Row | SMILES | growth inhibition [1] | growth inhibition [2] | growth inhibition (at 50.0 µM)
1 | CC1CCC2(C)C(CC=C(C=O)C2(O)C=O)C12CO2 (configuration not stated) | 99% (active) | 99% (active) | 94.5% (active)
2 | CC(=O)Oc1ccc(N=[N+]([O-])c2ccc(OC(C)=O)cc2)cc1 | 2% | 19% | 45.6%
3 | Fc1ccc(NC(=S)SCc2ccccc2)cc1F | 5% | 94% (active) | 99.2% (active)
4 | Oc1cc(F)ccc1-c1ccc(F)cc1 | 13% | 97% (active) | 47.4%
5 | CC1CCC(NCCOC(=O)c2ccc([N+](=O)[O-])cc2)CC1 (configuration not stated) | 1% | 24% | 54.5%
6 | CCOc1c(N=Nc2ccccc2OC)c(-c2ccccc2)nn1C(N)=S | 26% | 61% | 76.1% (active)
7 | CS(C)=O.[Cl-].[Cl-].[NH-]CC(O)CN(Cc1ccccc1)CC(O)CN.[Pt] (configuration not stated) | 2% | 18% | 17.7%
8 | C(=P(c1ccccc1)(c1ccccc1)c1ccccc1)[P+](c1ccccc1)(c1ccccc1)c1ccccc1 | 99% (active) | 99% (active) | 99.3% (active)
9 | Cc1cc(C)c2c(c1)sc1nncn12 | 53% | 97% (active) | 96% (active)
10 | CC(=O)Nc1ccc(N=C2c3ccccc3-c3ccc(NC(C)=O)cc32)cc1 | -2% | 57% | 98.5% (active)
11 | Cc1cc(O)ccc1N=Nc1ccccc1 | -1% | 99% (active) | 99.7% (active)
12 | O=C1C=CC(=O)N1c1ccc(-c2nc3ccccc3o2)cc1 | 100% (active) | 96% (active) | 91.5% (active)
13 | N#Cc1ccccc1[N+](=O)[O-] | 3% | 63% | 59.8%
14 | COc1ccc(OC)c2c1C=C[C@H](C1(C)SCCS1)C2C(C)=O (some centres not stated) | 6% | 77% (active) | 80.7% (active)
